Experimental data: PubChem BioAssay
Values joined by “and” are separate entries in the source; they are usually repeats but may differ in a detail not shown here. Equal values may be shown once. Active and inactive are the calls of the source. Unless noted, how the calls were made is not given here.

Tests used:
[1] = compounds altering circadian rhythm period length – cell-based, LOPAC library, luminescence reporter (AID 2774); conditions: circadian reporter cells, at 7 µM, actives lie on both sides;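 further: values are relative to mean of DMSO wells on each plate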
[2] = test system: Hepatitis C virus NS3 helicase; experiment: blockers of NS3h binding to ssDNA – biochemical, fluorescence polarization, LOPAC1280 library, primary screen (AID 687035; in the data active means inhibition above about 37%); conditions: Purified HCV NS3 helicase, Cy5-dT15 ssDNA binding fluorescence polarization; stronger effect = higher value; concentration not given here
[3] = compounds altering Cy5-DNA-NS3h complex signal – biochemical, LOPAC1280, artefact control for HCV NS3 helicase inhibitor project (AID 687037); conditions: Cy5-DNA-NS3h complex fluorescence interference counterscreen
[4] = test system: Aerobactin synthetase IucA (Klebsiella pneumoniae); experiment: inhibition of K. pneumoniae IucA enzyme – biochemical, Tocris library, absorbance (AID 1345561); conditions: purified IucA enzyme assay, absorbance (OD) read-out; stronger effect = lower value;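 tested at 8 µM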;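 further: 100% = enzyme without compound and 0% = no enzyme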
[5] = viability loss with induced miR-34 in A549 – imaging, A549 dox-inducible miR-34, nuclei and caspase counts, primary screen (AID 1347080;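 active means compounds whose cell count with miR-34 switched on is under 0.7 times the count with it off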); conditions: A549 miR-34 inducible, Hoechst nuclei count, 48 h
[6] = blockers of cellular phospholipid synthesis – cell-based, LOPAC library, screen 4, primary screen (AID 1347384); conditions: animal cells, phospholipid biosynthesis inhibition screen; at 10 µM
[7] = galactose survival enhancers in mitochondrial complex I cybrids – cell-based, galactose medium, ATP luminescence, primary screen (AID 1645843;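 active means z-score of at least 1.8 in each of two replicates, scored against plate mean and spread of sample wells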;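 further: positive z means more ATP and so rescue of galactose-driven cybrid death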); conditions: complex I mutant cybrid cells, 72 h, stronger effect = higher value
[8] = stronger effect = lower value, cell number ratio, induced over uninduced
[9] = measured here: relative caspase fold change +Dox/-Dox
[10] = measured here: total cells with miR-34 induction, stronger effect = lower value
[11] = measured here: total cells without miR-34 induction

| SMILES | period change [1] | inhibition [2] | fluorescence ratio (interference) [3] | remaining activity [4] | fold change [5, 8] | fold change [5, 9] | cell count [5, 10] | cell count [5, 11] | outcome [6] | z-score [7] |
| --- | --- | --- | --- | --- | --- | --- | --- | --- | --- | --- |
| COc1ccccc1N1CCN(CCCCN2C(=O)c3ccccc3C2=O)CC1 | 0.18 h (inactive) | -3% (inactive) | 1 (inactive) | 97.1% (inactive) | 1.11 (inactive) and 0.969 (inactive) | 1.56 and 0.971 | 9310 and 9300 | 8410 and 9600 | inactive | -0.155 (inactive) and -0.92 (inactive) |
| N[C@@H](CS(=O)O)C(=O)O | 0.04 h (inactive) | -5% (inactive) | 0.9 (inactive) | 124% (inactive) | 1.01 (inactive) and 0.998 (inactive) | 1.54 and 0.698 | 10700 and 8340 | 10600 and 8360 | inactive | 0.58 (inactive) and 0.25 (inactive) |
| CCCCCCCC/C=C\CCCCCCCC(=O)NCCO | 0.02 h (inactive) | -1% (inactive) | 1 (inactive) | 112% (inactive) | 1.03 (inactive) and 1.01 (inactive) and 0.976 (inactive) | 0.948 and 0.828 and 0.812 | 10400 and 5960 and 9000 | 10100 and 5900 and 9210 | inactive | -1.28 (inactive) and -0.79 (inactive) |
| N[C@H](C(=O)O)c1cc(O)cc(O)c1 | 0.11 h (inactive) | -1% (inactive) | 1.1 (inactive) | 115% (inactive) | 1.01 (inactive) and 0.963 (inactive) | 1.04 and 0.77 | 10300 and 8780 | 10200 and 9120 | inactive | 0.215 (inactive) and -0.05 (inactive) |
| CC(C)(CO)Cc1cc(C(C)(C)C)c(O)c(C(C)(C)C)c1 | 0.05 h (inactive) | 0% (inactive) | 1 (inactive) | 101% (inactive) | 1.04 (inactive) and 0.971 (inactive) | 1.88 and 0.81 | 7090 and 8690 | 6800 and 8950 | inactive | -1.4 (inactive) and -0.73 (inactive) |
| CC(/C=C/c1cccc(Oc2ccc(F)cc2)c1)N(O)C(N)=O (stereo not given) | -0.095 h (inactive) | 0% (inactive) | 1 (inactive) | 129% (inactive) | 1.07 (inactive) and 0.882 (inactive) and 0.954 (inactive) | 1.69 and 1.06 and 0.78 | 8210 and 4190 and 6640 | 7700 and 4750 and 6960 | inactive | -1.33 (inactive) and -0.775 (inactive) |
| CC(C)NC[C@H](O)COc1cccc2[nH]ccc12 | 0.125 h (inactive) | -2% (inactive) | 1 (inactive) | 102% (inactive) | 0.97 (inactive) and 0.927 (inactive) | 1.45 and 1.12 | 9970 and 8970 | 10300 and 9670 | inactive | -0.095 (inactive) and -0.03 (inactive) |
| Cc1nc2c(OCc3ccccc3)cccn2c1CC#N | -0.02 h (inactive) | 1% (inactive) | 1 (inactive) | 113% (inactive) | 1.04 (inactive) and 0.99 (inactive) | 1.18 and 1.15 | 9420 and 8410 | 9080 and 8490 | inactive | 1.07 (inactive) and 2.13 (inactive) |
| CCCCCCN(CCCCCC)C(=O)Cc1c(-c2ccc(F)cc2)[nH]c2ccccc12 | -0.08 h (inactive) | 1% (inactive) | 1 (inactive) | 100% (inactive) | 1.29 (inactive) and 0.933 (inactive) | 1.15 and 0.997 | 5020 and 4030 | 3880 and 4320 | inactive | -1.04 (inactive) and -1.23 (inactive) |
| CC(C)(C)NCC(O)COc1cccc2[nH]c(=O)[nH]c12 (stereo not given) | -0.075 h (inactive) | -3% (inactive) | 1 (inactive) | 89.1% (inactive) | 0.952 (inactive) and 0.913 (inactive) | 1.58 and 1.07 | 9940 and 8700 | 10400 and 9520 | inactive | 0.24 (inactive) and 0.505 (inactive) |
| CC1CCN=C(N)S1 (stereo not given) | -0.02 h (inactive) | -2% (inactive) | 1 (inactive) | 103% (inactive) | 1.02 (inactive) and 0.923 (inactive) | 1.68 and 0.753 | 9440 and 8650 | 9270 and 9380 | inactive | 0.31 (inactive) and 1.27 (inactive) |
| COc1cc2c(CCNC(C)=O)c[nH]c2cc1Cl | -0.08 h (inactive) | -1% (inactive) | 1 (inactive) | 94.8% (inactive) | 1.06 (inactive) and 0.902 (inactive) | 2.61 and 0.855 | 9840 and 8550 | 9250 and 9470 | inactive | 0.525 (inactive) and -0.185 (inactive) |
| N#Cc1cc2nc(O)c(O)nc2cc1[N+](=O)[O-] | 0.03 h (inactive) | -1% (inactive) | 1 (inactive) | 114% (inactive) | 1.02 (inactive) and 0.856 (inactive) | 1.08 and 1.89 | 9680 and 8420 | 9500 and 9840 | inactive | 0.385 (inactive) and 0.185 (inactive) |
| N=C(N)SCCc1cnc[nH]1 | 0.045 h (inactive) | -3% (inactive) | 1 (inactive) | 120% (inactive) | 0.923 (inactive) and 0.986 (inactive) | 1.08 and 0.938 | 8720 and 7870 | 9460 and 7980 | inactive | 0.08 (inactive) and 0.435 (inactive) |
